In test [1] the target is human Beta-secretase (BACE), BACE1 (gene 23621) (UniProt P56817). Briefly: NVS_ENZ_hBACE: NovaScreen (NVS) Enzymatic Assay for human Beta-secretase (BACE) (AID 2283140).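 Further: hits are inhibitors that reduce fluorescent substrate signal versus DMSO.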 The procedure, abridged:
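Enzyme from SF9 cells was incubated 1 hour with compound and fluorogenic substrate, activity read by fluorescence. Single-concentration duplicates at 25 uM preceded concentration-response follow-up; fitting relative to DMSO baseline.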

Test [2] deals with human Dual Specificity Protein Phosphatase 3 (DUSP3), DUSP3 (gene 1845) (UniProt P51452). Briefly: NVS_ENZ_hDUSP3: NovaScreen (NVS) Enzymatic Assay for human Dual Specificity Protein Phosphatase 3 (DUSP3) (AID 2283152). The procedure, abridged: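 Cell-free fluorescence-intensity enzyme activity assay with recombinant protein and substrate; loss of signal fitted relative to DMSO baseline. Primary screen in duplicate at 25 uM, actives then run in concentration series; measured 0 h after dosing.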

Test [3] addresses human Esterase Plasma (ES), BCHE (gene 590) (UniProt P06276). The test is described as follows: NVS_ENZ_hES: NovaScreen (NVS) Enzymatic Assay for human Esterase Plasma (ES) (AID 2283157). The procedure, abridged: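 Primary single-concentration screen at 25 uM in duplicate, then concentration-response to a 50 uM top dose. Human plasma esterase activity detected colorimetrically after 0.25 h incubation, with DMSO as baseline.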

The target of test [4] is Peroxisome proliferator-activated receptor gamma (Homo sapiens) (UniProt P37231). Briefly: NVS_NR_hPPARg: NovaScreen (NVS) Nuclear Receptor Binding Assay for human Peroxisome Proliferator-activated Receptor gamma (PPARg) (AID 2283370). The procedure, abridged: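 Cell-free binding to extracted PPARg protein, read by fluorescence polarization 2 h after dosing; loss of signal relative to DMSO baseline marks displacement. Primary screen in duplicate at 25 uM, actives retested in concentration series.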

Test [5] concerns the target PGR (gene 5241) (UniProt P06401). Briefly: TOX21_PR_BLA_Followup_Agonist_ratio: Tox21 HEK293 Progesterone Receptor (PR) Agonism Beta-lactamase Follow-Up Assay, Ratio (AID 2283933). In a few lines:
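Beta-lactamase reporter readout: ratio of cleaved (ch2) to uncleaved (ch1) substrate after 2 h room-temperature loading, following 16 h compound exposure at 37C. Cells were PR-UAS-bla HEK293T in 2% charcoal-stripped FBS medium. Viability was multiplexed by CellTiter-Glo.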

Test [6] shares this target. The test is described as follows: TOX21_PR_LUC_Followup_Agonist: Tox21 HEK293 Progesterone Receptor (PR) Agonism Luciferase Follow-Up Assay (AID 2283937; active means hit-call score of the fitted dose curve at least 0.9, where 1 is the maximum; inactive means score below 0.9). In a few lines: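 Agonism scored as luciferase induction over DMSO, read by ONE-Glo after 30 min at RT. Compounds were incubated 16 h at 37C on HEK293-PR-A-luc cells (3,000/well, pre-plated 5 h) previously grown 5 days in charcoal-stripped serum.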

Test [7] shares this target. The test is described as follows: TOX21_PR_LUC_Followup_Antagonist: Tox21 HEK293 Progesterone Receptor (PR) Antagonism Luciferase Follow-Up Assay (AID 2283938).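 Further: curve fitted upward as signal gain over DMSO baseline despite antagonist label.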 The procedure, abridged: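 HEK293-PR-A-luc cells were precultured 5 days in medium with 10% charcoal-stripped FBS, seeded 3,000/well, then exposed to compounds in DMSO for 16 h at 37C. Luciferase was read by ONE-Glo luminescence after 30 min at room temperature.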

A short description of test [8]: CCTE_Deisenroth_H295R-HTRF_384WELL_ESTRADIOL: CCTE's H295R-HTRF Assay Evaluation of Estradiol Concentration, Deisenroth Lab (AID 2284361; active means hit-call score of the fitted dose curve at least 0.9, where 1 is the maximum; inactive means score below 0.9). To be noted: actives raise or lower the signal. The procedure, abridged: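 Estradiol secreted into medium by H295R adrenocortical cells, quantified by HTRF after 48 h dosing over a nine-point 0.001 - 100 uM final range; gain or loss versus DMSO. Parallel ATP-luminescence viability readout; n=5 experiments.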
Background: Time-resolved FRET reads energy transfer from a long-lived donor to a nearby acceptor.

Test [9] is described as follows: CCTE_Deisenroth_H295R-HTRF_384WELL_TESTOSTERONE: CCTE's H295R-HTRF Assay Evaluation of Testosterone Concentration, Deisenroth Lab (AID 2284373; active means hit-call score of the fitted dose curve at least 0.9, where 1 is the maximum; inactive means score below 0.9). The note with it: actives raise or lower the signal. The procedure, abridged:
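H295R cells were acclimated 24 h, then exposed 48 h to nine concentrations (0.001–100 uM final) in technical triplicate, n=5. Testosterone in conditioned medium was measured by HTRF (em 620/665 nm). Fitting was bidirectional versus DMSO; CellTiter-Glo viability ran on the same plates.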

The nature of test [10]: CCTE_Deisenroth_H295R-HTRF_384WELL_CTOX: Cytotoxicity Assessment in CCTE's H295R-HTRF Assay, Deisenroth Lab (AID 2284380). The procedure, abridged: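 Luminescent ATP viability readout (CellTiter-Glo 2.0), multiplexed on plates used for hormone sampling, after 48 h chemical exposure. Human H295R cells; final concentrations 0.001–100 uM in nine steps, technical triplicates, five experiments; DMSO baseline.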

Test [11] in a line: Tanguay_ZF_120hpf_PFIN_legacy: (Legacy) Oregon State University Tanguay Lab 120 Hour Post-fertilization zebrafish Assay for Pectoral Fin Malformation (AID 2283648).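 Further: each larva judged yes or no for fin defect by brightfield with dead larvae skipped.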 The procedure, abridged: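 Pectoral fin malformation was recorded as a binary endpoint at 120 hpf in wild-type Tropical 5D larvae, which had been dechorionated and exposed statically from 6 hpf at 28C in 0.64% DMSO. Dead embryos were excluded.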

The nature of test [12]: Tanguay_ZF_120hpf_CFIN_legacy: (Legacy) Oregon State University Tanguay Lab 120 Hour Post-fertilization zebrafish Assay for Caudal Fin Malformation (AID 2283649). The procedure, abridged: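 Tropical 5D wild-type embryos, dechorionated with pronase at 4 hpf, were placed singly in wells at 6 hpf and statically exposed to compound at 28C until 120 hpf (0.64% DMSO). Caudal fin malformation was scored present/absent by brightfield microscopy.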

Test [13] can be described thus: Tanguay_ZF_120hpf_SWIM_legacy: (Legacy) Oregon State University Tanguay Lab 120 Hour Post-fertilization zebrafish Assay for Swim Bladder Malformation (AID 2283654).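 Further: swim bladder malformation in each larva scored yes or no under brightfield.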 The procedure, abridged:
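Scoring is binary for swim bladder defects at 120 hpf, by brightfield inspection of zebrafish larvae. Embryos were exposed singly from 6 hpf after pronase dechorionation, at 28C with 0.64% DMSO; mortality excluded scoring.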

The nature of test [14]: Tanguay_ZF_120hpf_TRUN_legacy: (Legacy) Oregon State University Tanguay Lab 120 Hour Post-fertilization zebrafish Assay for Truncated Body (AID 2283655). In a few lines: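 Tropical 5D wild-type embryos, dechorionated with pronase at 4 hpf, were placed singly in wells at 6 hpf and statically exposed at 28C until 120 hpf, final DMSO 0.64%. Truncated body was scored present/absent by brightfield microscopy.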

Test [15] in a line: Tanguay_ZF_120hpf_NC_legacy: (Legacy) Oregon State University Tanguay Lab 120 Hour Post-fertilization zebrafish Assay for Notochord and Tail Malformation (AID 2283656). The procedure, abridged:
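Binary scoring of notochord distortion by brightfield microscopy; embryos dying were not scored. Wild-type Tropical 5D embryos, chorion removed, exposed singly and statically from 6 to 120 hpf, 28C, sealed, 0.64% DMSO.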

Test [16] in a line: Tanguay_ZF_120hpf_TR_legacy: (Legacy) Oregon State University Tanguay Lab 120 Hour Post-fertilization zebrafish Assay for Touch Response (AID 2283667). In a few lines: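 Binary touch-response endpoint in larvae at 120 hpf after static waterborne exposure from embryo stage (28°C, 0.64% DMSO vehicle, 5 uM trimethyltin chloride as positive control); embryos dead at 24 or 120 hpf excluded; fitted as gain versus DMSO.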

Test [17] in a line: Tanguay_ZF_120hpf_ActivityScore_legacy: (Legacy) Oregon State University Tanguay Lab 120 Hour Post-fertilization zebrafish Assay Score for Activity (AID 2283742). In a few lines: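 Binary scoring of mortality and morphology by brightfield at 24 and 120 hpf, summarised into one activity score from 18 components relative to DMSO. Wild-type Tropical 5D zebrafish, chorion removed at 4 hpf, static exposure 6–120 hpf, 28 °C.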

The target in test [18] is human AMP-activated Protein Kinase, alpha 1 (AMPKa1), PRKAA1 (gene 5562) (UniProt Q13131). Briefly: NVS_ENZ_hAMPKa1: NovaScreen (NVS) Enzymatic Assay for human AMP-activated Protein Kinase, alpha 1 (AMPKa1) (AID 2283130). In a few lines: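 Compounds were screened in duplicate at 25 uM, and those reaching ~30% inhibition were titrated up to 50 uM. The enzyme was recombinant human AMPKα1, and kinase turnover was read by fluorescence/mobility shift 1 h post-dosing as loss of signal versus DMSO.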

Test [19] addresses rat CYP1A2, Cyp1a2 (gene 24297) (UniProt P04799). The test is described as follows: NVS_ADME_rCYP1A2: NovaScreen (NVS) CYP450-related Enzyme Activity (ADME) Assay for rat CYP1A2 (AID 2283115). In a few lines: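 Primary testing ran in duplicate at 10 uM, with actives re-tested across concentration series. Fluorescence intensity from substrate turnover by recombinant protein, measured 1 hour post-dosing, with signal loss scored against acetonitrile vehicle.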

Test [20] has as its target rat Monoamine Oxidase, MAO-B, Central (MAOBC), Maob (gene 25750) (UniProt P19643). Briefly: NVS_ENZ_rMAOBC: NovaScreen (NVS) Enzymatic Assay for rat Monoamine Oxidase, MAO-B, Central (MAOBC) (AID 2283238). In a few lines: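 Actives from a duplicate 25 uM screen went on to singleton concentration-response with a 50 uM maximum. Enzyme source was rat brain tissue MAO-B, assayed cell-free. Radiolabelled product was counted by scintillation 1.17 h post-dose, with signal loss relative to DMSO.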

For ten molecules, outcome and AC50 results are on record in PubChem BioAssay (EPA / NIEHS).

Values joined by “and” are separate entries in the source; they are usually repeats but may differ in a detail not shown here. Equal entries are not always repeated. Inconclusive results are not listed. Active and inactive are the calls of the source. How the source made its calls, unless noted: active means hit-call score of the fitted dose curve at least 0.9, where 1 is the maximum; inconclusive means response in the unintended direction; inactive means score below 0.9.

Broadly, the AC50 is the concentration at which the activity in the assay is half-maximal.

Chain of PGR (gene 5241) (P06401 whole entry, looked up): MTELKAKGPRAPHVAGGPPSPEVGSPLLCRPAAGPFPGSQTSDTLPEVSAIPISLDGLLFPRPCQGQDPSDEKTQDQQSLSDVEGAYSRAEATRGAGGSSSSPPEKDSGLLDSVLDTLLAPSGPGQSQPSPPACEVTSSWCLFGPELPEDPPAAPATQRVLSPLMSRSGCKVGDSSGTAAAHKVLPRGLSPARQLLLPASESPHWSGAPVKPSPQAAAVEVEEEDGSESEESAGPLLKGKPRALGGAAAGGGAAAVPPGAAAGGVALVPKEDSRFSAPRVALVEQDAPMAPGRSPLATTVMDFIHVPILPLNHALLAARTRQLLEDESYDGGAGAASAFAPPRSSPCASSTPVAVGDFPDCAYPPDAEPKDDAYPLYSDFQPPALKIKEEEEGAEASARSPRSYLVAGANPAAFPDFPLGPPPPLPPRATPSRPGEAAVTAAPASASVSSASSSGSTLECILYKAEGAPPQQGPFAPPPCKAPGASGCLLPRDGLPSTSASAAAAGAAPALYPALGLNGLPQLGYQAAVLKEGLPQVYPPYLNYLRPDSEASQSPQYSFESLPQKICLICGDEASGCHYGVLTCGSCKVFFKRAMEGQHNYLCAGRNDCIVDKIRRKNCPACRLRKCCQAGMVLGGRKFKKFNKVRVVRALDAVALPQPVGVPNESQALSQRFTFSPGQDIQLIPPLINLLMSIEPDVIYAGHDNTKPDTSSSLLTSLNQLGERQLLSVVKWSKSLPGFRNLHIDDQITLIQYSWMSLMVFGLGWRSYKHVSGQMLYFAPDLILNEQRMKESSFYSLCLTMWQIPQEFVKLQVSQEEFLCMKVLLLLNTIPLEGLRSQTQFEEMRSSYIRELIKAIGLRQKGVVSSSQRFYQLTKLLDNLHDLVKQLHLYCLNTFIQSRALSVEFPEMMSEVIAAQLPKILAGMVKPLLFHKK
Chain of rat Monoamine Oxidase, MAO-B, Central (MAOBC), Maob (gene 25750) (P19643 whole entry, looked up): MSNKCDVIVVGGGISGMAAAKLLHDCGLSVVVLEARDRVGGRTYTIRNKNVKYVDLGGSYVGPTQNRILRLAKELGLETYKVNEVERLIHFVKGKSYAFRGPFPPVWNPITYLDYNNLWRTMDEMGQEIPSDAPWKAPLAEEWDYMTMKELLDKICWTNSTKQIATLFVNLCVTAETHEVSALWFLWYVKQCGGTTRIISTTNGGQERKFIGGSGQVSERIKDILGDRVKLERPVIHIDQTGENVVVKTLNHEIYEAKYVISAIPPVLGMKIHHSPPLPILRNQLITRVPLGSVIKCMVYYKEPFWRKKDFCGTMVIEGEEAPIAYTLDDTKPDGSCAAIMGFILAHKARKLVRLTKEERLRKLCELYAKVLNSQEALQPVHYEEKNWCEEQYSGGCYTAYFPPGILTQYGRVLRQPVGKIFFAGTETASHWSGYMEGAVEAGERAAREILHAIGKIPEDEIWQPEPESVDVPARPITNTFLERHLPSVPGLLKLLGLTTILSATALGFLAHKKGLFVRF
Chain of human AMP-activated Protein Kinase, alpha 1 (AMPKa1), PRKAA1 (gene 5562) (Q13131 whole entry, looked up): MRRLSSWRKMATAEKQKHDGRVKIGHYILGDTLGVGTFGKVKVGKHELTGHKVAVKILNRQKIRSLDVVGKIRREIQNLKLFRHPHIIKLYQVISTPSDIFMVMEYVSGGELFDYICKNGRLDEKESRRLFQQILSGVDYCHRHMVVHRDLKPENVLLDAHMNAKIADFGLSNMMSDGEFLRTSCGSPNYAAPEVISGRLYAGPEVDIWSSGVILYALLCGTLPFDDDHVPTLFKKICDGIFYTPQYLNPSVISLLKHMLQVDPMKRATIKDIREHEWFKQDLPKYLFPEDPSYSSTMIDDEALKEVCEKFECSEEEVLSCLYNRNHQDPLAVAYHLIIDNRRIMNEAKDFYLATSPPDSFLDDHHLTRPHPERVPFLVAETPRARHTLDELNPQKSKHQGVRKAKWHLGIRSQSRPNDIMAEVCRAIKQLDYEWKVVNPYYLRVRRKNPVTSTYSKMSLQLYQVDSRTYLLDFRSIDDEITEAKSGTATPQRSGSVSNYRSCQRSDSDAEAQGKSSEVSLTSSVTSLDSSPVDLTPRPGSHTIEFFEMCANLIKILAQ
Chain of rat CYP1A2, Cyp1a2 (gene 24297) (P04799 whole entry, looked up): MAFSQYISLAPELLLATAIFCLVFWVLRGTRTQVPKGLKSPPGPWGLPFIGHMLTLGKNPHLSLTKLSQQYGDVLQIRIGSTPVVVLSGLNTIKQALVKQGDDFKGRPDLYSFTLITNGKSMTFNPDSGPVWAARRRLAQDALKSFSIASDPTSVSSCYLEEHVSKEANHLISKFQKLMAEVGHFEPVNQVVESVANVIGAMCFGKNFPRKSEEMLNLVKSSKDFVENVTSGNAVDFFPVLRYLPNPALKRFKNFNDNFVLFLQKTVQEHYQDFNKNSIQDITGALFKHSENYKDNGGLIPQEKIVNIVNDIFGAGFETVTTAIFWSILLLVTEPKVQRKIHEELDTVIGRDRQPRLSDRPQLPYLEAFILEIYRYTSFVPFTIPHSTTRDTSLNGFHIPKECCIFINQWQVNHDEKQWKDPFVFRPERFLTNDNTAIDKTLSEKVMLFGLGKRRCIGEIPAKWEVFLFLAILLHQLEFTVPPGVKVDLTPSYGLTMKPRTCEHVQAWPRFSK
Chain of Peroxisome proliferator-activated receptor gamma (Homo sapiens) (P37231 whole entry, looked up): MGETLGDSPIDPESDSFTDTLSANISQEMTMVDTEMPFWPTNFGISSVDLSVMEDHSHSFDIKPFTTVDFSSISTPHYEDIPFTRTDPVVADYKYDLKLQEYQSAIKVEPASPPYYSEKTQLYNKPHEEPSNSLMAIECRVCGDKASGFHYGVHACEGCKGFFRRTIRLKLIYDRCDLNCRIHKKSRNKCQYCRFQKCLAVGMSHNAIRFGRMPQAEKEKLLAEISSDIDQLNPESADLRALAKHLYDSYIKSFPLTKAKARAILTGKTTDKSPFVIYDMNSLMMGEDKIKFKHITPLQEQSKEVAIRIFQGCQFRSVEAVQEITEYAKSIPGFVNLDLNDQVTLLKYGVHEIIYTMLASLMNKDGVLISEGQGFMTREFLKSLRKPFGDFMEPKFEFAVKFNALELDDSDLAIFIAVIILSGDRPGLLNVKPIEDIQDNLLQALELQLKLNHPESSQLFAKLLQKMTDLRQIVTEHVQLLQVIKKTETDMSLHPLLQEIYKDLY
Chain of human Beta-secretase (BACE), BACE1 (gene 23621) (P56817 whole entry, looked up): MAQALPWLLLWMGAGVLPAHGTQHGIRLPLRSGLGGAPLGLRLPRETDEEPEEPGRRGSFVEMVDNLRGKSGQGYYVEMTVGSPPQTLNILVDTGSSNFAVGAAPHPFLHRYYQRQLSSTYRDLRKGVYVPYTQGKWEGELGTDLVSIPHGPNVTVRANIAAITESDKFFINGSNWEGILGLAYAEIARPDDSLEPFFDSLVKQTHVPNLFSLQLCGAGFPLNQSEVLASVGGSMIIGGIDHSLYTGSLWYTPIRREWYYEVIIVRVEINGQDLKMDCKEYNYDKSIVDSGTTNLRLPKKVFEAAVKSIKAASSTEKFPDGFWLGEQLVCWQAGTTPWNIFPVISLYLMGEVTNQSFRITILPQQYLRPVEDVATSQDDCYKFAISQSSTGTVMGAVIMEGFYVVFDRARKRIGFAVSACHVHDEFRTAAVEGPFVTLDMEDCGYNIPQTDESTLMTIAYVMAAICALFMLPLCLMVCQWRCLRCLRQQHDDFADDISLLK
Chain of human Esterase Plasma (ES), BCHE (gene 590) (P06276 whole entry, looked up): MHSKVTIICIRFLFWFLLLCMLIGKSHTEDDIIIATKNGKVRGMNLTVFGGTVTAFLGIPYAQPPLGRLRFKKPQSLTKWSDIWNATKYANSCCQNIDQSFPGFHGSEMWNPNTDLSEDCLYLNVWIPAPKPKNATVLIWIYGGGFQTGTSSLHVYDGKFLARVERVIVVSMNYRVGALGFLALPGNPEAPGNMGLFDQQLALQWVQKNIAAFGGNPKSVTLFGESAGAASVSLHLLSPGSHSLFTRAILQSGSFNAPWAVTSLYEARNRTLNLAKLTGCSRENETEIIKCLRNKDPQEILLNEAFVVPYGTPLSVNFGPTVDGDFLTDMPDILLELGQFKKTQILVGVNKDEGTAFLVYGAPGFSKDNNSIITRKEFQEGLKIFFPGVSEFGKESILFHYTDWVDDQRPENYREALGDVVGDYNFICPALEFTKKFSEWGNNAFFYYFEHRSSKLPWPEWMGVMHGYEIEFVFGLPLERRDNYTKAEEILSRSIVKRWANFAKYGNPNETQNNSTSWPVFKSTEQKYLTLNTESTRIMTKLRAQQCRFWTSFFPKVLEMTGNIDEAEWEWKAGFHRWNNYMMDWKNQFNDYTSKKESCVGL
Chain of human Dual Specificity Protein Phosphatase 3 (DUSP3), DUSP3 (gene 1845) (P51452 whole entry, looked up): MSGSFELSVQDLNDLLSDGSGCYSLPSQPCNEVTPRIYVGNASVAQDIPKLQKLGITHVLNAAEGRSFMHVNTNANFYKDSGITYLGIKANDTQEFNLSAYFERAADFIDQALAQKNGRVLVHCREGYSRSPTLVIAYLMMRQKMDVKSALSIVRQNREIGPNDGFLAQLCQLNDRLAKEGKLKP

Take `CC(C)COP(=O)(OCC(C)C)OCC(C)C`: the molecule was called inactive in test [1].

For `CC1OC(C)OC(C)O1` (stereo not given), the molecule was classed as inactive in [2] and in test [3].

`O=C(O)CCl`: in test [4], the call was inactive.

In the case of `C[C@]12CC[C@H]3[C@@H](CC[C@@]45O[C@@H]4C(O)=C(C#N)C[C@]35C)[C@@H]1CC[C@@H]2O`, the outcome in test [5], in test [6], in test [7] and in [10] was inactive. For the same molecule, the AC50 is 3.06 µM (active) in test [8] and 19 µM (active) in test [9].

For the molecule `N#CCCCCC#N`, the call in [11], in [12], in test [13], in test [14], in [15] and in test [16] was inactive. Further, in test [17], the outcome was inactive.

For `O=[N+]([O-])c1ccc(Cl)cc1`, the outcome in test [18], in [11], in test [12], in test [13], in test [14] and in test [15] was inactive. In addition, the call in test [16] and in [17] was inactive.

In the case of `CCCCOCCOCCOCc1cc2c(cc1CCC)OCO2`, the molecule was called inactive in [19].

For `COC(=O)CSc1cc(N=c2sc(=O)n3n2CCCC3)c(F)cc1Cl`, in test [19], the outcome was inactive.

Take `CCN(CC)CCOc1ccc(C(=C(Cl)c2ccccc2)c2ccccc2)cc1`: the AC50 in test [18] was 26.5 µM (active); in [20] it was 12.4 µM (active) [middle of 4 runs].

`O=c1c(-c2ccc(O)cc2)coc2cc(O)cc(O)c12`: the concentration at half-maximal activity (AC50) in [20] was 31.1 µM (active) and 25 µM (active).
